# Measured values published in the supplement of paper PMC6555819.
# Assays:
# Assay in all cases: PBM binding z-score (relative to random genomic background probes); higher = stronger binding; sequences stand for … in GC…GCGATTGACAGCGTAGAATGAAGG
# [1] = test system: RARb homodimer (NR concentration 270 nM)
# In short: (§1)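 Ligand-free nuclear receptor dimers were applied to custom Agilent 4×180K protein-binding microarrays whose double-stranded probes carried direct-repeat seeds, single-nucleotide variants, half-site ablations and random human genomic background sequences in 34-nt variable regions. Incubation lasted 1 h. Binding z-scores were computed against the random background probes from regression-normalized fluorescence.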
# [2] = test system: RARg:RXRa (NR concentration 270 nM, RXRa partner concentration 90 nM)
# In short: as §1
# [3] = test system: RARg homodimer (NR concentration 270 nM)
# In short: as §1
# [4] = test system: RXRa DBDmut IVT, anti-RXR (DBD mutation: RXRa K156A/R161A, NR concentration 90 nM)
# In short: as §1
# [5] = test system: RXRa homodimer (NR concentration 180 nM)
# In short: as §1
# [6] = test system: THRa:RXRa (NR concentration 90 nM, RXRa partner concentration 90 nM)
# In short: as §1
# [7] = test system: THRa homodimer (NR concentration 90 nM)
# In short: as §1
# [8] = test system: VDR homodimer (NR concentration 270 nM)
# In short: as §1
Sequence,PBM binding z-score [1],PBM binding z-score [2],PBM binding z-score [3],PBM binding z-score [4],PBM binding z-score [5],PBM binding z-score [6],PBM binding z-score [7],PBM binding z-score [8]
GCGACTGGGGCAAAGCAGGTTCCCATAAGGTTGG,0.109,-0.179,0.0897,-0.512,-0.314,1.38,-0.261,-0.513
TCTAGCAGTCCAGAGGGTCACTCAAGAGGTACGG,2.78,2.4,1.91,0.0371,2.54,1.79,0.000359,0.904
TTACCAAGGTGAAAGGTCGTTGATGCACGCCTTG,2.52,4.17,2.31,0.684,5.67,3.23,0.838,1.67
CCTGCTAGGTTAATGGTCAGCTAAAGCAGCTCGC,0.863,0.422,0.563,0.452,0.173,0.215,-0.284,-0.175
CAAACTAGGCCACAGAGGTCAAAGTCCGTGCGTA,4.87,5.71,4.91,2.16,6.16,3.95,1.62,4.03
CTCGAAAGGTCGGTTGAGGTGAGTATTCGGATAA,2.52,2.59,2.91,1.01,2.25,4.98,1.25,0.522
AGAATGAGGTAATTAAGATCAGGGAATTGCGGTC,-0.177,0.105,0.0569,-0.166,0.198,1.34,0.328,-0.255
GGGACTGGGGCATCAGCAGGTTACCATAACTTAA,1.91,1.51,1.03,-0.52,0.556,1.66,1.46,0.605
CAGCCGAGGTCAGGGCCAGTATAGGAGGAACGTT,3.81,5.52,5.53,2.15,5.24,3.92,1.97,1.53
CCTATTAGTTGACCATAAGGGCAGCCGAAGCTCG,1.55,0.749,0.64,0.252,0.392,1.36,0.892,0.242
GCTGCTAGGTCAACTGATGGTCAGGTAAAGCTCG,3.83,5.13,5.23,1.6,3,3.27,1.76,0.0826
TCATATAGGTAAACCGGTGAAAGTCCGTAAGTTA,0.357,0.195,0.0982,1.45,0.746,0.262,0.203,0.541
GCTTACGGGGCAAAGGTTATAGCATGAATAGAAT,1.58,3.73,1.43,1.11,4.42,1.89,-0.425,-0.046
CCTTACGGGTCACTGACAGGTTATCGCATTTGGA,3.3,5.91,4.66,1.9,5.05,3.02,0.17,0.982
CCATACAGGTGAGAAGGTAACTCAGCCTCGATTA,0.666,0.662,0.72,0.319,0.539,0.148,0.348,-0.195
ATACCATGGTGATCGTGAGGTCGTTGATACTAAC,1.18,0.425,0.264,0.547,0.893,2.48,1.85,2.87
CAGCCTAGGTAAGGGCCAGTATAGGAGGAACGTT,-0.166,-0.284,0.264,-1.12,-0.418,-0.373,-0.773,-0.434
AGAACGAGGGCACGCTGAGTTGACAGCAGAGTAG,1.43,2.35,2.33,1.6,1.73,2.16,-0.174,1.79
ACTAGCAGGCCAAGGTTGGGTCACTCAAACAAAG,2.3,1.64,1.36,-0.829,0.638,2.04,0.571,0.0121

Sequence,PBM binding z-score [1],PBM binding z-score [2],PBM binding z-score [3],PBM binding z-score [4],PBM binding z-score [5],PBM binding z-score [6],PBM binding z-score [7],PBM binding z-score [8]
TCATATAGGTAATCCAGGTGAAAGTCGGCATCTA,0.511,0.501,0.455,1.5,0.995,2.41,1.35,0.168
GCTGCTAGGTCAGGTAGGTCAGCTAACGGGTACG,4.09,4.09,4.85,0.899,2.38,2.78,0.866,0.966
GATACAGGGTCAAGGCCATAGTACGCGTATTGAT,3.69,5.34,5.15,2.44,5.52,3.54,1.52,2.22
TCTAGCAGGCCAGGGGGTCACTCAAGAGGTACGG,3.61,5.22,4.08,1.3,5.38,3.35,1.52,2.91
CCTACTGGGCCACGAAAGGTCATTGAGTCAGTGA,4.62,4.82,4.58,0.536,5.23,3.79,0.857,1.69
ACAGACAGGTGATGAACGTAACTCAGGCTATCAT,0.0133,0.303,0.489,0.0589,0.363,0.000937,-0.114,-0.513
AATACCGGGTCATCGTAGGCCAGAGTACGCACAG,3.19,4.84,4.28,2.45,5.06,4.59,1.69,3.06
CAAACTAGGTCAAGAGCTCAAAGTCCGCTTCCCG,2.98,3.82,4.02,1.34,2.39,2.73,0.891,0.0239
TCTAGCAGGCCTGAGGGTCACTCAAGAGGTACGG,2.52,2.29,1.53,0.198,2.59,1.75,-0.278,0.36
TCGAGTCGGTTAGGGGCATTCAGAATGGCGTCGA,0.345,-0.19,-0.321,0.196,0.0404,1.38,-0.39,1.12
ATCTCTAGGTAACAAGTTCAGTAAAAGAGAGGAC,2.18,1.21,1.6,1.08,1.1,1.85,1.12,2.15
CGTCAAAGTTCATCTAAGGTAACGTAAAGCACGC,4.35,5.77,6.43,5.14,4.66,5.26,2.52,5.45
CGAACTAGGTCAAGGACAGAGAATCTCCGCACGC,2.93,3.95,4.67,1.52,2.61,2.74,1.79,0.0808
CCTCGGAGGACAACAGGAGGTCAGAGTTGCCAGA,3.77,3.42,3.26,0.349,2,3.08,1.6,1.5
CGTCCAAGGTCAAGGTCAGCGAAAGAGACTCGAA,5.23,6.94,7.94,3.44,6.74,4.14,3.58,3.19
TCATATAGGTAAATGCTATGTGAAAGTCCGATCT,-0.22,0.473,0.452,1.17,0.894,0.0535,0.0976,0.435
GATACAGGGTCAGCTAGAGGCGAGAGTATGGAAA,2.7,5.04,4.34,1.57,4.51,2.79,0.319,0.871
CATCAAAGTTCAACTAAGGTAACGTAAAGCACGC,4.32,5.94,6.82,4.67,5.76,5.1,2.29,4.37
CGTCCAAGGTCATAGCAGGTCAGTGAAGACAGAT,4.65,6.19,6.53,3.91,5.72,4.99,2.79,3.76

Sequence,PBM binding z-score [1],PBM binding z-score [2],PBM binding z-score [3],PBM binding z-score [4],PBM binding z-score [5],PBM binding z-score [6],PBM binding z-score [7],PBM binding z-score [8]
TCTTGTAGACCAGCAGGTTAAGAAAGCTGGCCAA,0.0516,-0.0399,-0.6,0.357,0.393,0.00833,-0.609,-0.234
ATCGAAAGGTCGACGAGGTGAGTCTACACCGTTT,3.08,4.01,3.95,1.04,4.04,3.99,1.04,0.956
CCTTTTAGTTGACCATAAGGGCAACCGAAGCTCG,2.13,1.55,1.08,0.818,0.506,1.8,1.51,0.92
TTACCAAGGTGAAACGTCGTTGATGCACGCCTTG,0.238,0.69,0.555,0.0137,1.01,1.59,0.421,-0.415
GCTAGCAGCCCATTTGGGTCACTCAATGACGGGC,1.07,0.319,0.556,-0.892,0.587,1.24,0.119,-0.375
AGTCAAAGTTCACTCGGTAACGTAAGATTCAGCT,3.89,4.91,5.79,4.02,3.83,1.79,-0.0176,4.11
ACTTACGGGTCAACGAGGTAATAGCACGCGTATA,3.07,5.4,5.19,2.15,6.11,4,0.859,1.79
CCAGACAGGTGAGAGGGTAACTCAGCCTCGATTA,1.02,0.576,0.626,-0.231,0.666,0.388,0.0769,0.287
GCAGACAGGCGAAACGCAGGTAACTCAGGGTGGC,-0.842,-0.359,-0.272,-0.577,-0.167,0.338,-0.81,-0.974
CCTGCTAGGTCAATGGTTAGCTAAAGCAGCTCGC,2.6,3.3,3.9,1.65,1.78,2.11,0.48,-0.158
TCTAGTTGGTCAACGGTCACACACTCGAAATGCG,2.49,1.51,2.16,1.24,1.23,0.548,0.185,0.188
GCATATAGGTAATACAAGGTGAAAGTGCGATTGT,0.903,0.659,0.584,0.39,0.992,4.13,1.19,0.133
TAGCCAAGGTCATTGGGCCAGTATAGTACGCATC,4.21,5.55,5.5,3.08,5.46,4.06,2.04,3.47
ATCGAAAGGTCGAGGTGAGTGTAGAGAAAGGGAA,2.96,4.37,4.06,0.896,4.28,3.21,0.885,0.854
CGAACTAGATCAAGGACAGTGAATCTCCGCACGC,0.0367,-0.32,0.287,0.258,-0.168,1.22,1.24,-0.103
TCTATTAGTTGATTAGGGCAACAGAAACAGCGGA,0.664,0.691,0.686,0.926,0.691,0.607,0.289,0.253
GCGACTGCGGCATCAGCAGGTTACCATAACTTAA,0.0981,-0.378,-0.604,-0.332,0.0443,0.0329,0.0125,-0.566
TCATGTAGATCAACAGGAGGTTAAGAAAGATCGA,0.329,0.904,0.374,0.621,1.04,0.683,-0.647,0.15
TCTCGGCGGACACGAAGGTCAGAGCTTTCCAGAG,2.83,2.03,2.17,0.141,1.28,1.16,-0.151,0.187
